# Screening results deposited in PubChem BioAssay by ICCB-Longwood Screening Facility, Harvard Medical School.
# The entries come from a sample that favours hits as a whole.
# Anaer choline gr: growth inhibitors of anaerobic choline-fed gram-negatives, minimal medium, absorbance | Gram-negative bacterium anaerobic choline minimal medium; stronger effect = lower value | calls only | 0.2% of 55,000 active | AID 1963822, 2024; call rule not given here
# Starred values were filed as active, the others as inactive; i = inactive; + = active, no number.
SMILES,Anaer choline gr
CN1C2CCC1CC(OC(c1ccccc1)c1ccc(Cl)cc1)C2 (stereo not drawn),+
Cn1cc(C2=CCN(CC(=O)NC3CC3)CC2)cn1,i
O=[N+]([O-])C=Cc1ccc2c(c1)OCO2,+
O=C(Nc1ccccc1)Nc1nc(CC(=O)N2CCN(Cc3ccccc3)CC2)cs1,i
Cc1ccc(C(=O)Oc2cccc3cccnc23)cc1S(=O)(=O)N1CCCCC1,i
O=C(Oc1ccc([N+](=O)[O-])cc1)N1CCC(C(O)(c2ccc3c(c2)OCO3)c2ccc3c(c2)OCO3)CC1,i
Cc1ccc(C2c3cccn3-c3ccccc3CN2S(=O)(=O)c2cccc3nsnc23)cc1 (stereo not drawn),i
COc1cccc(CC(=O)N2CCN(Cc3noc4ccccc34)CC2)c1,i
Clc1ccc(C(OCCN2CCCCC2)c2ccccc2)cc1 (stereo not drawn),i
CC(C)NC(=O)CCc1nc(C2=CCN(Cc3ccc(Cl)cc3)CC2)no1,i
